From PubChem BioAssay (NCATS)
Inconclusive results are not listed. Activity calls are given as the source filed them. Calls come from the whole dose curve; as a rule, active = well fitted curve in either direction with a large enough effect (not every such curve was filed as active); inconclusive = small, poorly fitted or top-dose-only effect, or another doubt; inactive = flat fitted curve, though single readings scatter.

Biological target: Mitogen-activated protein kinase 10 (Mus musculus) (UniProt Q61831)
Assay: JNK3 AlphaScreen Assay (AID 530);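 note: kinase came from lysate of stimulated human HepG2 cells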
Conditions: JNK3 lysate, c-Jun phosphorylation; series mostly up to 57.1 µM; activity change, negative = inhibition: at the top concentration
Excerpt: NIH Chemical Genomics Center [NCGC]
NIH Molecular Libraries Screening Centers Network [MLSCN]
The c-jun N-terminal kinase (JNK) family are serine/threonine protein kinases that phosphorylate c-jun, a component of the transcription factor […] (AP-1). JNK kinases are members of the mitogen-activated protein kinase family including the extracellular regulated kinases and p38 kinases. Three JNK genes (JNK 1, 2, and 3) have been identified in humans so far. JNK1 and JNK2 have a broad distribution and JNK3 is primarily found in neuronal tissues and cardiac myocytes.
JNK3 has been under consideration as a target for the treatment of neurodegenerative disorders. […] JNK pathway is also involved in pathological process in a mouse model of Parkinson's disease (Xia et al., 2001).
Given these potential tissue distributions and links to neuroprotection, JNK3 inhibitors should provide useful investigational tools to study the role of this kinase in several diseases including, arthritis, stroke, myocardial infarction, ischemic injury and Parkinson's disease.
A homogeneous AlphaScreen is developed to measure the activity of JNK3. AlphaScreen is a two bead-based proximity-dependent chemical energy transfer luminescent assay platform. The phosphorylation of a biotinylated c-jun substrate by JNK3 can be detected with an antibody raised against phosphorylated c-jun. This process brings streptavidin donor beads and Protein-A acceptor beads to within a proximity range of <200 nm, and subsequently lead a chemical luminescent reaction upon exciting donor beads with 680 nm laser excitation light. Inhibition of JNK3 activity by small molecules and subsequent decrease in the antibody binding to biotinylated c-jun could attenuate or abolish this chemical luminescent reaction.
Yang DD, Kuan CY, Whitmarsh AJ, Rincon M, Zheng TS, Davis RJ, Rakic P and Flavell RA (1997) Absence of excitotoxicity-induced apoptosis in the hippocampus of mice lacking the Jnk3 gene. Nature 389:865-870. [PMID: 9349820]
Herdegen T, Claret FX, Kallunki T, Martin-Villalba A, Winter C, Hunter T, and Karin M (1998) Lasting N-terminal phosphorylation of c-Jun and activation of c-Jun N-terminal kinases after neuronal injury. J.Neurosci. 18:5124-5135. [PMID: 9651196]
Xia XG, Harding T, Weller M, Bieneman A, Uney JB and Schulz JB (2001) Gene transfer of the JNK interacting protein-1 protects dopaminergic neurons in the MPTP model of Parkinson's disease. Proc.Natl.Acad.Sci.U.S.A. 98:10433-10438.
NCGC Assay Protocol Summary:
GST-cJun (1-79) (Stratagene, La Jolla CA, #205145) was biotnylated by PerkinElmer (PerkinElmer-BioSignalInc. Montreal, Canada) and was detectable by the streptavidin Donor beads. Anti-(phospho)cJun (Ser73) antibody was from UpState (Charlottesvilles, VA, #06-659). JNK3-containing lysates were generated from HepG2 cells and pre-activated by interleukin1-beta and tumor necrosis factor alpha. All reagents were stored at -20 C before using. Phosphorylated biotinylated-GST-cJun was recognized by Anti-(phospho)cJun (Ser73) antibody and this process brings acceptor and donor beads together. Therefore JNK3 phosphorylation of cJun can be measured by Alpha reading by EnVision (PerkinElmer, Boston, MA).
The composition of kinase buffer was (in mM) 20 tris- HCl (pH 7.6) 10 MgCl2, 1 DTT, and 0.1 Na3VO4 and 0.01% Tween-20. Beads were diluted in detection buffer containing (in mM) 20 tris-HCl (pH 7.7), 20 NaCl and 80 EDTA and 0.3% BSA. The assay was performed at room temperature. All compounds were screened as titrations from 0.6 nM to 46 uM final concentration. The assay was performed in 1536-well format (white solid bottom and untreated) as follows:
Sequence,Parameter,Value,Description
1,Reagent,3 uL,Biotin-GST-cJun, Anti-(phospho)cJun and pre-activated JNK3-containing lysates
2,Compound,23 nL,Final concentration was 0.6nM to 46uM
3,Time,15 minutes,Room Temperature
4,Reagent,1 uL,ATP final concentration 10uM
6,Reagent,0.5 uL,2ng/well bead mixture
[…]
% is set by controls: 0 for no effect and ±100 for the full control effect.

SMILES	outcome	activity change, negative = inhibition
NC(=O)c1cnccn1	inactive	–
Nc1nc2c(ncn2COCCO)c(=O)[nH]1	inactive	–
C1COC(NC(C2CC2)C2CC2)=N1	inactive	–
O=C1CCc2cc(OCCCCc3nnnn3C3CCCCC3)ccc2N1	inactive	–
CCCC(CCC)C(=O)O	–	18.4% (inactive)
N=c1nc(N2CCCCC2)cc(N)n1O	inactive	–
NS(=O)(=O)c1cc2c(cc1Cl)NC=NS2(=O)=O	inactive	–
CN1CCN(CCCN2c3ccccc3Sc3ccc(C(F)(F)F)cc32)CC1	inactive	–
NNCCc1ccccc1	inactive	–
Nc1nc2ccc(OC(F)(F)F)cc2s1	–	-8.53% [at 25.6 µM] (inactive)
Cc1oncc1C(=O)Nc1ccc(C(F)(F)F)cc1	inactive	–
Cc1[nH]c(=O)c(C#N)cc1-c1ccncc1	inactive	–
O=c1n(CCCN2CCN(c3cccc(Cl)c3)CC2)nc2ccccn12	inactive	–
Cc1ccc2c(c1)C(=O)[C@@]1(O)CCN(c3ccccc3)C1=N2	–	2.25% (inactive)
Cc1ccc(N(CC2=NCCN2)c2cccc(O)c2)cc1	inactive	–
CNC[C@H](O)c1cccc(O)c1	–	2.99% (inactive)
CC(C)C[C@H](NC(=O)[C@@H](O)[C@H](N)Cc1ccccc1)C(=O)O	–	-11.8% (inactive)
CCOC(=O)C1=C[C@@]2(CC)CCCN3CCc4c(n1c1ccccc41)[C@H]32	inactive	–
CC(=O)Oc1ccccc1C(=O)O	inactive	–

SMILES	outcome	activity change, negative = inhibition
CCCCNc1cc(C(=O)O)cc(S(N)(=O)=O)c1Oc1ccccc1	–	-0.869% [at 25.6 µM] (inactive)
NC(=O)c1ccc(-c2nc(-c3ccc4c(c3)OCO4)c(-c3ccccn3)[nH]2)cc1	–	-34.4% (inactive)
CCOC(=O)N1CCC(=C2c3ccc(Cl)cc3CCc3cccnc32)CC1	inactive	–
CC(C)(Sc1ccc(CCN(CCCCC2CCCCC2)C(=O)NC2CCCCC2)cc1)C(=O)O	inactive	–
Cc1cnc(NC(=O)C2=C(O)c3ccccc3S(=O)(=O)N2C)s1	–	-28% (inactive)
O=NN(CCCl)C(=O)NCCCl	–	-7.25% (inactive)
Nc1ccc(S(=O)(=O)Nc2ccnn2-c2ccccc2)cc1	inactive	–
CCN(c1ccccc1)c1cc(NC)[n+](C)c(C)n1	–	-20.2% (inactive)
Cn1cnc([N+](=O)[O-])c1Sc1ncnc2nc[nH]c12	inactive	–
O=c1[nH]cnc2[nH]ncc12	inactive	–
NCCc1ccc(O)c(O)c1	–	2.69% (inactive)
Clc1cccc(Cl)c1NC1=NCCN1	–	-2.44% [at 25.6 µM] (inactive)
CCC(C)(C)C(=O)O[C@H]1C[C@@H](C)C=C2C=C[C@H](C)[C@H](CC[C@@H]3C[C@@H](O)CC(=O)O3)[C@H]21	–	-8.9% (inactive)
COc1ccc2nc(S(=O)Cc3ncc(C)c(OC)c3C)[nH]c2c1 (configuration not stated)	–	-10.3% [at 25.6 µM] (inactive)
NC[C@H](O)c1ccc(O)c(O)c1	inactive	–
N#Cc1ccc(C(c2ccc(C#N)cc2)n2cncn2)cc1	–	-0.854% [at 25.6 µM] (inactive)
NC(N)=NC(=O)c1nc(Cl)c(N)nc1N	inactive	–
N[C@@H]1CONC1=O	inactive	–
